{"source": "PubChem BioAssay AID1963576", "about": "(National Center for Advancing Translational Sciences (NCATS), 2024)", "note": "Among all 46,000 compounds or so, about 60 (0.1%) were called active. About 3% were inconclusive and are not listed. The sample holds actives, similar compounds and a random draw of the others, so the mix is not that of the screen. Values without a mark were called inactive. Calls follow the shape of the dose curve; as a rule, active = well fitted inhibition curve with a large enough effect; inconclusive = small, poorly fitted or top-dose-only effect; inactive = no such curve, though single readings can be large or run the other way. Potency is read from the fitted curve at half-maximal effect."}
{"assay": "Primary qHTS assay for Inhibitors of ovarian cancer metastasis using an organotypic tumor microenvironment (TME) model; also: nearly all actives have a fitted effect of over 65% in size;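 as to Potency: count of GFP cancer cells still attached after washing and fixation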.", "settings": "SKOV3ip1-GFP adhesion/invasion on 3D omental model, fluorescence; series mostly up to 45.8 µM; activity change, negative = inhibition: at the top concentration", "excerpt": "PI: Ernst Lengyel MD., Ph.D. Department of Obstetrics and Gynecology, Section of Gynecologic Oncology University of Chicago Medicine, Chicago, Illinois. The tumor microenvironment (TME) is a key determinant of metastatic efficiency. We performed a quantitative high-throughput screen (qHTS) of diverse medicinal chemistry tractable scaffolds (44,420 compounds) and pharmacologically active small molecules (386 compounds) using a layered organotypic, robust assay representing the ovarian cancer metastatic TME. This 3D model contains primary human mesothelial cells, fibroblasts, and extracellular matrix, to which fluorescently labeled ovarian cancer cells are added. Initially, 100 compounds inhibiting ovarian cancer adhesion/invasion to the 3D model in a dose-dependent manner were identified. Of those, eight compounds were confirmed active in five high-grade serous ovarian cancer cell lines and were further validated in secondary in vitro and in vivo biological assays. […] Specifically, NCGC00117362 and PP-121 inhibited ovarian cancer adhesion, invasion, and proliferation, whereas milciclib inhibited ovarian cancer invasion and proliferation. […] To evaluate the clinical potential of NCGC00117362, structure - activity relationship studies were performed. […] The three compounds identified have promise as therapeutics for prevention and treatment of ovarian cancer metastasis.\nPROTOCOL TABLE (as described by Inglese J, Shamu CE and Guy RK. 2007) SEQUENCE No. (e.g., 1, 2, 3, etc.); […] (e.g., Cells, Incubation, Reagent, etc.); VALUE; DESCRIPTION. 1; Cells; 4 uL; primary human omental fibroblast, black, clear bottom, low base, 1536-well Aurora assay plate. 2; Incubation; 48 hr; 37C. 3; Cells; 3 uL; 1,200 SKOV3ip1-GFP cells. 4; Compounds; 23nL; acoustic dispenser. 5; Incubation; 2 hr; room temperature. 6; Incubation; 16 hr; 37C. 7; Wash; 5 uL; 1x PBS. 8; Fixing; 5 uL; 4% paraformaldehyde (PFA). 9; Incubation; 15 min; room temperature 10; Wash, 5 uL; 1x PBS. 11; Detection; Fluorescence, excitation filter 488 nm, emission filter 509 nm. NOTES (numbers refer to Sequence numbers above) 1. For the 1,536-well format, 40 primary human omental fibroblasts and 400 mesothelial cells were seeded with 0.02 µg fibronectin and 0.02 µg collagen type I in 4 µL of growth media (2.3 mm2; Supplementary Fig. S1A). 2. Assay plates were incubated for 48 hours at 37 C. 3. After incubation, 1,200 SKOV3ip1-GFP were seeded in 3 µL of serum-free media (growth media minus FBS) on top of primary human omental cells. 4. Compounds or controls were added to each well immediately after the addition of the cancer cells. Compounds were screened in four doses (0.36-46 µmol/L), and the plates contained the positive control (Tomatine) in eight doses (0.035-75 µmol/L) and DMSO (equal volume controls) 5 - 6. The plates were incubated at room temperature for 2 hours and then at 37 degrees C for 16 hours. 7 - 10. Following incubation, the media were aspirated and each well washed with PBS (5 µL) and then fixed with 4% paraformaldehyde (PFA; 5 µL). After 15 minutes, the PFA solution was aspirated, PBS (5 µL) was added. 11. The number of GFP-labeled cells analyzed using a fluorescent cytometer TTP LabTech Acumen eX3 using 488 nm excitation filter and 509 nm emission filter. Data was normalized to the DMSO treated for negative and Tomatine treated wells for positive control. REFERENCES: Inglese J, Shamu CE and Guy RK, Reporting data from high throughput screening of small molecule libraries, Nature Chemical Biology, 2007, 3(8): 438-441. doi.org/10.1038/nchembio0807-438. Yasgar A, Shinn P, Jadhav A, Auld DS, Michael S, Zheng W, Austin CP, Inglese J and Simeonov A, Compound Management for Quantitative High-Throughput Screening. J. Assoc. Lab. Auto., 2008, 13: 79-89. doi: 10.1016/j.jala.2007.12.004."}
{"smiles": "N#Cc1nc(/C=C/c2ccc(F)cc2)oc1NCc1ccc(F)cc1", "outcome": "inactive"}
{"smiles": "CSc1oc(-c2cccs2)nc1S(=O)(=O)c1ccc(Br)cc1", "activity change, negative = inhibition": "-2.14%"}
{"smiles": "CCN(CC)CCCCNc1ncc2c(n1)N(C)C(=O)N(c1c(Cl)c(OC)cc(OC)c1Cl)C2", "activity change, negative = inhibition": "-3.35%"}
{"smiles": "CCc1ccc(S(=O)(=O)c2nnn3c2nc(NCc2ccccc2OC)c2cc(Cl)ccc23)cc1", "activity change, negative = inhibition": "0.872%"}
{"smiles": "CC(NC(=O)c1cc2c(=O)n3ccccc3nc2n(C(C)C)c1=N)c1ccccc1", "note": "(stereo not drawn)", "activity change, negative = inhibition": "-15.9%"}
{"smiles": "COc1ccc(C2(Nc3cccc(F)c3)C(=O)c3ccccc3C2=O)cc1", "outcome": "inactive"}
{"smiles": "Cn1c(C(=O)Nc2cccc(C(F)(F)F)c2)cc2c(=O)n3ccccc3nc21", "outcome": "inactive"}
{"smiles": "CCc1nc2nc(C)cc(Nc3ccc(F)c(Cl)c3)n2n1", "activity change, negative = inhibition": "27.4%"}
{"smiles": "COc1ccc2c(CNCCc3ccccc3C)c(C(=O)O)n(Cc3ccccc3C)c2c1", "activity change, negative = inhibition": "1.4%"}
{"smiles": "CCC(=O)N1CCc2cc(Br)cc(S(=O)(=O)Nc3ccc(C)cc3C)c21", "activity change, negative = inhibition": "-6.08%"}
{"smiles": "Cc1ccc(NC(=O)Cn2cnc3nc4c(cc3c2=O)CCCC4)cc1Cl", "activity change, negative = inhibition": "-18.1%"}
{"smiles": "CCCN1CCN(CCCNC(=O)Cn2nc(CC)n3c(cc4occc43)c2=O)CC1", "activity change, negative = inhibition": "0.82%"}
{"smiles": "CCOC(=O)c1cc2c(=O)n3ccccc3nc2n(Cc2ccco2)c1=NC(=O)c1ccc(F)cc1", "activity change, negative = inhibition": "15.7%"}
{"smiles": "CCOC(=O)N1CCN([N+]([O-])=NOc2ccc([N+](=O)[O-])cc2[N+](=O)[O-])CC1", "activity change, negative = inhibition": "-4.51%"}
{"smiles": "CCc1ccccc1NC(=O)CCOc1ccccc1", "activity change, negative = inhibition": "-12.1%"}
{"smiles": "CCOC(=O)c1ccccc1NC(=O)c1sc2nc(-c3ccc(F)cc3)cn2c1C", "activity change, negative = inhibition": "12%"}
{"smiles": "CCOC(=O)C1CCCN(S(=O)(=O)c2cc(-c3cc(C)no3)ccc2OC)C1", "note": "(stereo not drawn)", "activity change, negative = inhibition": "-0.925%"}
{"smiles": "COc1cc(C(=O)N2CCC(c3ccncc3)CC2)cc(OC)c1OC", "activity change, negative = inhibition": "-0.392%"}
{"smiles": "COc1cccc(CNC(=O)CN2C(=O)CCc3cc(S(=O)(=O)N4CCOCC4)ccc32)c1", "activity change, negative = inhibition": "0.82%"}
{"smiles": "CCN1C(=O)c2ccccc2S(=O)c2ccc(C(=O)NCc3ccc(F)cc3)cc21", "note": "(stereo not drawn)", "outcome": "inactive"}
{"smiles": "CC1=C(C(=O)OCc2ccc(C)cc2)C(c2ccccc2Cl)CC(=O)N1", "note": "(stereo not drawn)", "outcome": "inactive"}
{"smiles": "O=C(Nc1ccc(OC(F)(F)F)cc1)c1cc2c(=O)n3ccccc3nc2s1", "outcome": "inactive"}
{"smiles": "COc1ccc(-c2cc(C(F)(F)F)n3nc(-c4ccccc4)cc3n2)cc1OC", "activity change, negative = inhibition": "9.54%"}
{"smiles": "CC(C)Cn1c(=O)c2ccccc2n2c(CCC(=O)N3CCN(c4cccc(Cl)c4)CC3)nnc12", "activity change, negative = inhibition": "-6.33%"}
{"smiles": "Cc1cccc(OCCCC(=O)Nc2sc3c(c2C(N)=O)CCC(C)C3)c1", "note": "(stereo not drawn)", "activity change, negative = inhibition": "0.314%"}
{"smiles": "Cc1ccc(CNS(=O)(=O)c2ccc(C(=O)N(C)C)s2)cc1", "outcome": "inactive"}
{"smiles": "Cc1ccc(C(=O)Nc2cc3c(cc2N2CCCC2)n(C)c(=O)c(=O)n3C)cc1", "activity change, negative = inhibition": "6.74%"}
{"smiles": "CCCCS(=O)(=O)c1oc(-c2cccs2)nc1S(=O)(=O)c1ccccc1", "Potency": "2510 nM (active)"}
{"smiles": "Cc1ccc(/C=C(\\C#N)C(=O)Nc2cc(C)ccc2C)cc1", "outcome": "inactive"}
{"smiles": "COc1ccc(CCNC(=O)C(=O)NCC(c2ccco2)S(=O)(=O)c2cccs2)cc1OC", "note": "(stereo not drawn)", "activity change, negative = inhibition": "12%"}
{"smiles": "O=C(Cn1nc(Cc2cccnc2)c2ccccc2c1=O)N1CCN(c2ccccc2F)CC1", "activity change, negative = inhibition": "-1.53%"}
{"smiles": "O=C(CC1C(=O)N(c2ccccc2)C(=O)N1CCc1cccs1)Nc1ccc(F)cc1", "note": "(stereo not drawn)", "activity change, negative = inhibition": "0.418%"}
{"smiles": "COc1ccccc1CNC(=O)C(=O)NCC(c1ccco1)S(=O)(=O)c1ccc(F)cc1", "note": "(stereo not drawn)", "outcome": "inactive"}
{"smiles": "CC=CC[C@@H](C)C(=O)[C@H]1C(=O)N[C@@H](C(C)C)C(=O)N(C)CC(=O)N(C)[C@@H](CC(C)C)C(=O)N[C@@H](C(C)C)C(=O)N(C)[C@@H](CC(C)C)C(=O)N[C@@H](C)C(=O)N[C@H](C)C(=O)N(C)[C@@H](CC(C)C)C(=O)N(C)[C@@H](CC(C)C)C(=O)N(C)[C@@H](C(C)C)C(=O)N1C", "activity change, negative = inhibition": "-11.6%"}
{"smiles": "COc1ccc(CCNCc2c(C(=O)O)c(C)n(Cc3cccc(C)c3)c2C)cc1OC", "activity change, negative = inhibition": "-2.02%"}
{"smiles": "O=C(CSCc1cnn(-c2ccccc2)c1-n1cccc1)NCc1ccccc1Br", "activity change, negative = inhibition": "0.114%"}
{"smiles": "CCOC(=O)N1CCc2c(sc3c2C(=O)NC(c2ccccc2F)N3)C1", "note": "(stereo not drawn)", "activity change, negative = inhibition": "-21.5%"}
{"smiles": "Cc1cccc(NC(=O)CN(c2ccc(C(C)C)cc2)S(=O)(=O)c2c(C)nn(C)c2C)c1C", "activity change, negative = inhibition": "-7.12%"}
{"smiles": "COc1ccc(CNC(=O)CSc2nc3ccccc3nc2Cc2ccccc2)cc1", "activity change, negative = inhibition": "-20.8%"}
{"smiles": "Cc1ccc2nc(N3CCN(c4cccc(Cl)c4)CC3)c3nnnn3c2c1", "outcome": "inactive"}
{"smiles": "COc1ccccc1-c1nnc(SCC(N)=O)o1", "activity change, negative = inhibition": "-1.31%"}
{"smiles": "Cc1ccc2c(c1)N(C(=O)Nc1ccc(Br)cc1F)CCO2", "outcome": "inactive"}
{"smiles": "CC(C)(C)c1[nH]cnc1C=c1[nH]c(=O)c(=Cc2ccccc2)[nH]c1=O", "activity change, negative = inhibition": "0.182% [at 92.2 µM]"}
